# Bioassay records deposited in PubChem by National Center for Advancing Translational Sciences (NCATS).
# Shown are actives, neighbours in structure and some others; about 19% of the full set was active somewhere.
# HT1080 IDH1KD tx: HT-1080 IDH1 knockdown cell toxicity (counter line); hit rate 2% among 360,000; HT-1080 IDH1 knockdown viability, ATP luminescence, 48 h; Potency, µM (doses to about 46.1 µM), without a hit: at the highest dose activity, negative = toxicity, actives largely listed as cytotoxic; AID 686971;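 also: 0% = DMSO wells and -100% = cell-free medium wells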
#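 CellTiter-Glo luminescence after 48 h compound exposure at 37 degrees C of IDH1-knockdown HT-1080 cells in 5% FBS RPMI. %Activity scaled between DMSO wells and cell-free media wells, with curves fitted and assigned curve classes.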
# TDP1 cell noCPT: qHTS for Inhibitors of human tyrosyl-DNA phosphodiesterase 1 (TDP1): qHTS in cells in absence of CPT; Potency, µM (highest dose often 46.2 µM), inactives show top-dose activity change, negative = growth inhibition, actives largely listed as inhibitors; DT40 Tdp1-/- hTDP1 cells, no CPT, ATP luminescence, 48 h; hit rate 15% among 420,000; also: nearly all actives have a fitted effect of over 55% in size
#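 Compound effects on proliferation are scored in DT40 Tdp1-/-;hTDP1 cells in the absence of CPT. ATP levels (CellTiter-Glo luminescence) are recorded after a ≥48 hr, 37 °C incubation.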
# TDP1 cell CPT: growth inhibition of DT40 Tdp1-/-;hTDP1 cells with camptothecin (screen for TDP1 inhibitors). chicken DT40 Tdp1-/-;hTDP1 cells + 20 nM CPT, ATP luminescence, 48 h. Potency, µM (top dose mostly 46.2 µM), inactives show top-dose activity change, negative = growth inhibition, most hits filed as inhibitors. AID 686979. hit rate 12% among 420,000; also: nearly all actives have a fitted effect of over 55% in size
#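 Chicken DT40 Tdp1-/- cells complemented with human TDP1, 400 cells/well, exposed to compounds plus 20 nM camptothecin for at least 48 h at 37 C; viability read as ATP content by CellTiter-Glo luminescence.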
# HT1080-NT tox: kills 2HG-producing HT-1080-NT fibrosarcoma cells. HT-1080-NT fibrosarcoma viability, CellTiter-Glo ATP luminescence, 48 h. Potency, µM (titrated, usually from 46.1 µM), for the others: at the highest dose activity, negative = less viability, hits mostly cytotoxic. hit rate 1.6% among 360,000. AID 686970;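 also: NT is the 2HG producing partner of a matched IDH1 knockdown line; 0% = DMSO-treated cells and -100% = media-only wells without cells; nearly all actives have a fitted effect of over 55% in size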
#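 HT-1080-NT; 750 cells/well; 5% FBS RPMI; 48 h compound, 37 degrees C; CellTiter-Glo luminescence; curve fitting and curve-class assignment.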
# KB-3-1 tox: kills parental KB-3-1 adenocarcinoma cells. hit rate 1.4% among 400,000. Potency, µM (series often up to 46.1 µM), usual class: cytotoxic. KB-3-1 viability, CellTiter-Glo ATP luminescence, 72 h; also: nearly all actives have a fitted effect of over 60% in size
#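 72 h, 37 °C compound treatment of KB-3-1 parental cells; CellTiter-Glo added, 10 min, luminescence read. Data corrected against DMSO-only plates and normalized before curve fitting.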
# KB-V1 MDR tox: KB-V1 MDR subline cytotoxicity; hit rate 3.4% among 400,000; KB-V1 MDR cells viability, CellTiter-Glo, 72 h; Potency, µM (highest dose often 46.1 µM), actives largely listed as cytotoxic; also: nearly all actives have a fitted effect of over 60% in size
#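 Following 72 h at 37 degrees C with compound, KB-V1 cell viability was read by CellTiter-Glo luminescence, medium being phenol-red-free DMEM plus 10% FBS; concentration-response parameters came from normalized, curve-fitted qHTS data.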
# * hit, by the source's call; i = inactive; ? = inconclusive; nt = not tested or not shown; [ ] = another dose, or the depositor's remark. Calls follow the shape of the dose curve; as a rule, active = well fitted curve in the direction sought with a large enough effect; inconclusive = small, poorly fitted or top-dose-only effect, or another doubt; inactive = no such curve, though single readings can be large; an effect the other way counts as inactive or inconclusive. Unless noted, % is scaled to controls: 0 for no effect and ±100 for the full control effect; potency is read from the fitted curve at half-maximal effect.
SMILES,HT1080 IDH1KD tx,TDP1 cell noCPT,TDP1 cell CPT,HT1080-NT tox,KB-3-1 tox,KB-V1 MDR tox
O=c1[nH]c(=O)n(C2OC(CO)C(O)C2O)c2c1CCCC2 (stereo not drawn),4%,-3%,-16%,29%,i,i
Cc1cc(O)c(-c2cc(C(=O)NCCc3ccc(S(N)(=O)=O)cc3)[nH]n2)cc1C,-5%,?,-3%,?,?,i
Cc1c(NC(=O)Nc2ccc(Cl)c(Cl)c2)sc2nc3n(c(=O)c12)CCC(C)CC3 (stereo not drawn),nt,8.2µM*,5.2µM*,nt,?,i
Cc1cc(O)c(C(=O)/C=C/c2ccccc2O)c(=O)o1,5%,29µM*,23µM*,2%,i,i
CNC(=S)N/N=C/c1cn(CCOc2ccc(OC)cc2)c2ccccc12,-13%,7.3µM*,8.2µM*,-14%,i,?
O=C(c1csnn1)N1CCC[C@@]2(CCN(C(c3ccccc3)c3ccccc3)C2)C1,nt,18µM*,?,nt,nt,nt
Cc1cc(C(=O)COC(=O)COc2ccc(C#N)cc2)c(C)n1C1CC1,8%,-4%,5%,6%,i,?
CN(C)S(=O)(=O)c1ccc2c(c1)N(CC(=O)N1CCC(C(N)=O)CC1)CCS2,nt,nt,nt,nt,i,i
Cn1c(N)c(C(=O)COC(=O)Cc2c(F)cccc2Cl)c(=O)n(C)c1=O,11%,2%,0%,0%,i,i
Cc1cccc(NNC(=O)C(=O)NNc2cccc(C)c2)c1,5.2µM*,-24%,20%,?,?,i
CC(=O)N(C(C)=O)c1ncnc2c1c(-c1ccc(Cl)cc1)nn2C(C)(C)C,15µM*,18µM*,?,?,?,?
Cc1ccc2c(Cl)c(C(=O)N/N=C/c3cccn3C)sc2c1,?,8.2µM*,8.2µM*,?,i,i
CCCC1=C(C(=O)OCC)C(/C=C/c2ccccc2)n2ncnc2N1 (stereo not drawn),11µM*,13µM*,16µM*,22µM*,8.9µM*,?
COc1ccc(CCNC(=O)C2CCN(c3ncnc4c3nc3n4CCCCC3)CC2)c(OC)c1,nt,0%,11%,nt,nt,nt
COc1ccc(S(=O)(=O)N2CCCCC2)cc1NCC(=O)Nc1ccc(C)cc1,-10%,9.2µM*,16µM*,-20%,i,?
CC(NC(=O)c1cccc(Cn2cc([N+](=O)[O-])cn2)c1)c1ccc(C(C)(C)C)cc1 (stereo not drawn),?,?,?,-1%,i,21µM*
Cc1ccc(-c2nn3c(C)nnc3c3ccccc23)cc1S(=O)(=O)NC(C)c1ccccc1 (stereo not drawn),?,18µM*,?,?,?,i
CCNC(=O)Nc1nc2ccccc2s1,13%,8%,-1%,8%,i,i
CC(C)c1c(C(=O)N2CCN(CCO)CC2)cnn1-c1nccc(-c2cccs2)n1,nt,-14%,26%[9.04 µM],nt,nt,nt
COc1ccccc1C(=O)NCC(=O)OCC(=O)c1cccc2ccccc12,13%,?,?,10%,i,i
CNC(=O)C1(C)CCN1C(=O)c1ccccc1CCc1ccccc1 (stereo not drawn),5%,-10%,-26%,-4%,i,i
COc1ccc2c(c1)-c1nc(-n3ncc(C(=O)N(C)C(C)c4ccon4)c3C3CC3)ncc1CC2 (stereo not drawn),nt,?,-20%[9.04 µM],nt,nt,nt
COc1ccc(S(=O)(=O)N2CCCCCC2)cc1N(C)S(=O)(=O)c1ccc(C)cc1,-3%,13µM*,?,0%,i,2.6µM*
CC1(C(=O)NCCC#N)CCN1C(=O)C1(c2ccccc2)CCCC1 (stereo not drawn),18%,-8%,4%,2%,i,i
Cc1cc(C(=O)NNC(=S)Nc2ccccc2)nn1C,3%,-10%,-10%,20%,i,i
SMILES,HT1080 IDH1KD tx,TDP1 cell noCPT,TDP1 cell CPT,HT1080-NT tox,KB-3-1 tox,KB-V1 MDR tox
Cc1ccc(C(C[N+](=O)[O-])c2c(N)n(C)c(=O)n(C)c2=O)cc1 (stereo not drawn),?,5.2µM*,3.7µM*,?,16µM*,?
COc1ccc(N2CCN(Cc3nc4c(c(=O)n(C)c(=O)n4C)n3CCc3ccccc3)CC2)cc1,-1%,?,?,13%,i,i
Cc1ccccc1C(=O)Nc1nnc(S(=O)(=O)N(C)Cc2ccc(Cl)cc2)s1,nt,-12%,-30%,nt,i,i
CC12CCC(C/C1=N\N=C1\NC(=O)/C(=C\c3ccc(Cl)cc3)S1)C2(C)C (stereo not drawn),21µM*,?,?,16µM*,?,?
CN1CCC(N2CCN(C3CN(Cc4ccccc4)S(=O)(=O)C3)CC2)CC1 (stereo not drawn),5%,6%,1%,?,i,i
CN1/C(=C\C=C(C#N)C#N)C(C)(C)c2ccccc21,-4%,-16%,-7%,0%,i,i
Cc1ccc2nc(N3CCN(C(=O)c4ccccc4F)CC3)c(C#N)cc2c1,3%,?,?,11%,i,i
COc1ccc(C(=O)Nc2c(C)ccc3nsnc23)cc1[N+](=O)[O-],21%,-5%,-1%,3%,i,15µM*
COc1cccc(NC(=O)/C=C/c2ccc([N+](=O)[O-])cc2)c1,-15%,-26%,-9%,-17%,?,i
Cc1cccc(C)c1OCC(O)Cn1c2ccccc2c2ccccc21 (stereo not drawn),?,21µM*,?,-23%,?,?
